Records with an inconclusive call do not appear. Where a call stands in place of a potency, no number is given. The source made the active and inactive calls. Calls follow the shape of the dose curve; as a rule, active = well fitted inhibition curve with a large enough effect; inconclusive = small, poorly fitted or top-dose-only effect; inactive = flat fitted curve, though single readings scatter.
Potency is read from the fitted curve at half-maximal effect.

For this experiment, the target named is Dual specificity protein kinase CLK4 (Homo sapiens) (UniProt Q9HAZ1). Description: qHTS Assay for Inhibitors of CDC-like Kinase 4 (Kinase-Glo Assay) (AID 1770). Also: nearly all actives have a fitted effect of over 65% in size. To be noted: recombinant Clk4, Kinase-Glo ATP depletion luminescence; series mostly up to 66.7 µM. Here is the method: NIH Molecular Libraries Probe Production Centers Network [MLPCN] NIH Chemical Genomics Center [NCGC] MLPCN Grant: 1R03MH084827-01 Assay Submitter (PI): Tom Misteli NCGC Assay Overview: Clk4 (Invitrogen, cat# PV3839) was assayed using ATP and the RS repeat peptide (AnaSpec cat # 61722) as substrates. Following the Clk4 reaction, the remaining ATP levels were detected using Promega Kinase-Glo technology wherein the remaining ATP from the kinase reaction is detected using Ultra-Glo luciferase and D-luciferin which generates a bioluminescence signal from the ATP. The positive control for the assay was TG003 (Sigma-Aldrich, cat# 300801-52-9) which has been described as an inhibitor of Clk 4[1].
Chain of Dual specificity protein kinase CLK4 (Homo sapiens) (Q9HAZ1 whole entry, looked up): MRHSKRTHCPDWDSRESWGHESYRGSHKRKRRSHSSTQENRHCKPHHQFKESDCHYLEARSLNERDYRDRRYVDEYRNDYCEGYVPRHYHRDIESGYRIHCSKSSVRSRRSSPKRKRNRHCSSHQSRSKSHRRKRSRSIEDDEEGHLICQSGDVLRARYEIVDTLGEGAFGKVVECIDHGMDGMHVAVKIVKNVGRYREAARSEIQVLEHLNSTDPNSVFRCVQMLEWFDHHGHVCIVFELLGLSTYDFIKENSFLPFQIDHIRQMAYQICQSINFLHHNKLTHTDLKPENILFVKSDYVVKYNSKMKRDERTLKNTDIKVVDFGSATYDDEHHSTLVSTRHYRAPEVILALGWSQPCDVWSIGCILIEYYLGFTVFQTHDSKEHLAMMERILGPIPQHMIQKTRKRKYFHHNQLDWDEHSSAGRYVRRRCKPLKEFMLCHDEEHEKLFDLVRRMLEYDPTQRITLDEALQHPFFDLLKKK
NCGC Assay Protocol Summary: Two uL/well of substrate-buffer solution (100 uM RS peptide, 1 uM ATP, 25 mM Tris pH7.5, 10 mM MgCl2, 0.5 mM EGTA, 2.5 mM DTT, 0.01% Triton X-100 final concentration) was dispensed into 1536-well, assay plates (Greiner, solid white medium-binding plates) with Aurora Discovery BioRAPTR Flying Reagent Dispenser (FRD; Beckton-Dickenson). Using a Kalypsys pin tool equipped with a 1536-pin tool, 23 nL of compound solution was transferred to the assay plate. One uL/ well Clk4-buffer solution (25 nM Clk4, 25 mM Tris pH 7.5, 10 mM MgCl2, 0.5 mM EGTA, 2.5 mM DTT, 0.01% Triton X-100, final concentrations) was then added using the FRD yielding a total kinase reaction volume of 3 uL/ well. After 4.5 hours of room temperature incubation, 3 uL Kinase-Glo reagent was added for a final assay volume of 6 uL/ well. Luminescence was detected with the ViewLux plate reader (Perkin Elmer, Waltham, MA) after 5 min incubation using a 5 second exposure time and 2x binning.
In general terms: Quantitative high-throughput screening tests each substance at several concentrations.
Consider `COc1cccc(-c2nc(N(C)C)c3ccccc3n2)c1`, for which the Potency is 11.2 µM (active).
For `COc1ccc(CNc2ncncc2-c2ccccc2OC)c(OC)c1` the value was “inactive”; for `c1cncc(CNc2nc(-c3cccnc3)nc3ccccc23)c1`, 7.08 µM (active); for `COc1ccc2[nH]cc(CCNc3ncncc3-c3ccccc3OC)c2c1`, 8.91 µM (active).
In the case of `c1ccc(CNc2nc(-c3cccnc3)nc3ccccc23)cc1`, the Potency is 7.08 µM (active).
Consider `COc1ccc2[nH]cc(CCNc3ncncc3-c3ccccc3Cl)c2c1`, for which the Potency was 12.6 µM (active).
For `CN1CCN(c2ncc3nc(-c4cccc(C#N)c4)c(=O)n(CCc4ccccc4)c3n2)CC1` the value was “inactive”; for `CN(C)c1ccc(-c2cc(N(C)Cc3ccco3)ncn2)cc1`, 25.1 µM (active); for `Cn1cc(-c2nc3cnc(N4CCNCC4)nc3n(CCc3ccccc3)c2=O)c2ccccc21`, “inactive”.
For the molecule `COc1ccc2[nH]cc(CCNc3ncncc3-c3ccoc3)c2c1`, the Potency was 14.1 µM (active).
The result for `CN1CCN(c2ncnc3ccc(-c4ccccc4C(F)(F)F)cc23)CC1` reads “inactive”; that for `Cc1ccccc1-c1ccc2ncnc(-n3ccnc3)c2c1`, 7.94 µM (active).
The result for `CCNc1ncc2nc(CCc3ccccc3)c(=O)n(C3CC3)c2n1` reads “inactive”; that for `COc1ccc2[nH]cc(CCNc3cc(-c4ccccc4OC)ncn3)c2c1`, 12.6 µM (active); that for `CN(C)C(=O)c1ccc(-c2cc(NCc3ccccc3)ncn2)cc1`, 25.1 µM (active).
As for `CN(Cc1ccco1)c1ncnc2ccc(-c3cccc(NS(C)(=O)=O)c3)cc12`, the Potency is 7.08 µM (active).
In the case of `COc1ccc2[nH]cc(CCNc3cc(-c4cccc(C#N)c4)ncn3)c2c1`, the Potency is 25.1 µM (active).
As to `COc1ccccc1CNc1ncncc1-c1ccccc1Cl`, the Potency entry is “inactive”.
Regarding `COc1ccc(-n2c(=O)c(CCc3ccccc3)nc3cnc(OC)nc32)cc1`, the Potency result was “inactive”.
For `COc1ccc(-n2c(=O)c(-c3cccs3)nc3cnc(N4CCN(C)CC4)nc32)cc1` the value was “inactive”; for `Clc1ccccc1-c1nc(Nc2ccncc2)c2ccccc2n1`, 7.94 µM (active).
Turning to `COc1ccccc1-c1nc(N2CCN(C)CC2)c2ccccc2n1`, the Potency result is “inactive”.
The result for `COCCn1c(=O)c(-c2cccc(C#N)c2)nc2cnc(OCc3ccccc3)nc21` reads “inactive”; that for `Cc1noc(C)c1-c1nc(N2CCN(C)CC2)c2ccccc2n1`, 15.8 µM (active).
With `COc1ccc2[nH]cc(CCNc3ncnc4ccc(-c5cccc(C#N)c5)cc34)c2c1`, the Potency was 12.6 µM (active).
The result for `COc1cccc(Cn2c(=O)c(CCc3ccccc3)nc3cnc(N(C)C)nc32)c1` reads “inactive”.
For `COc1cccc(-c2ccc3ncnc(NCc4ccc(OC)cc4OC)c3c2)c1` the value was 35.5 µM (active); for `N#CCCn1c(=O)c(-c2ccc(Cl)cc2)nc2cnc(N3CCOCC3)nc21`, “inactive”; for `O=c1c(CCc2ccccc2)nc2cnc(N3CCOCC3)nc2n1-c1ccccc1`, “inactive”.
For `CC(=O)NCCNc1nc(-c2cccc(C#N)c2)nc2ccccc12` the value was 28.2 µM (active); for `COc1ccc(Oc2ncc3nc(-c4ccc(F)cc4)c(=O)n(C[C@H]4CCCO4)c3n2)cc1`, “inactive”.
Take `COCCn1c(=O)c(-c2cc(F)cc(F)c2)nc2cnc(N3CCN(C)CC3)nc21`: the Potency result is “inactive”.
The result for `CN(C)c1nc(-c2ccc3c(c2)OCO3)nc2ccccc12` reads “inactive”; that for `c1ccc2c(NCCN3CCOCC3)nc(-c3ccc4c(c3)OCO4)nc2c1`, “inactive”.
The result for `COc1ncc2nc(-c3ccccc3)c(=O)n(CCc3ccccc3)c2n1` reads “inactive”.
Regarding `CN(C)c1ncc2nc(CCc3ccccc3)c(=O)n(Cc3cccs3)c2n1`, the Potency entry was “inactive”.
As for `COCCn1c(=O)c(CCc2ccccc2)nc2cnc(Oc3ccccc3)nc21`, the Potency result was “inactive”.
The result for `CN1CCN(c2ncc3nc(-c4cccs4)c(=O)n(CCc4ccccc4)c3n2)CC1` reads “inactive”.
Consider `FC(F)(F)c1ccccc1-c1nc(NCc2cccnc2)c2ccccc2n1`, for which the Potency entry is “inactive”.
The result for `COc1ccccc1CNc1cc(-c2cccnc2)ncn1` reads 25.1 µM (active).

Values taken from PubChem BioAssay (NCATS).
